About 13,000 (27%) of roughly 48,000 compounds showed an effect of 50% or more. The list shows a part of the results.

The results in this text go back to ChEMBL document CHEMBL3988442, “University of Dundee, Small-Polar-MMV Screening Library” (2021).

The assay relates to Wolbachia pipientis. Briefly: Anti-Wolbachia Cell-Based Screen. To be noted: 5 µM. Details: scale not given: in the data most compounds retested in dose-response had high values. It counts as functional.
In the case of `Cc1cc(C)c2nc(CN3CCOCC(O)C3)cc(O)c2c1` (centres undefined), the “Percent Effect” value is -68.16%.

Consider `Cl.Cl.c1ccc(NCc2cn3c(n2)CNCC3)nc1`, for which the “Percent Effect” value is given as 6.135%.

In the case of `CN1CCN(C[C@@H]2OC[C@H]3CN(Cc4ccsc4)CC[C@H]32)CC1.O=C(O)C(F)(F)F.O=C(O)C(F)(F)F.O=C(O)C(F)(F)F`, the “Percent Effect” value is -2.359%.

For `COc1ccccc1C(=O)N1CCN(C(=O)CCn2ccnc2)CC1`, the “Percent Effect” value is 1.871%.

As for `O=C(Nc1ccc(-n2cccn2)cc1)N1CCOCC(O)C1` (centres undefined), the “Percent Effect” value was 0.445%.

On to `CC(C)c1nc(CN(C)Cc2ncccc2C(=O)O)cs1`, for which the “Percent Effect” value was -6.183%.

With `COC[C@@H]1CCCN1C(=O)c1cc(-c2ccc(OC)cc2)n[nH]1`, the “Percent Effect” value was -15.89%.

With `Cc1cnn(C2CCCN(C(=O)c3ccc(C(N)=O)cn3)C2)c1` (centres undefined), the “Percent Effect” value is 85.91%.

`CCN1CCN(C(=O)c2[nH]c3ccccc3c2Cl)[C@H]2CS(=O)(=O)C[C@H]21`: the “Percent Effect” value worked out at 2.793%.

For `Fc1ccc(CN2CCO[C@H]3[C@H](OCC4CC4)CC[C@@H]32)cc1.O=C(O)C(F)(F)F`, the “Percent Effect” value was 2.778%.

Consider `CCc1cccc2cc(CNCCOC)c(=O)[nH]c12`, for which the “Percent Effect” value turned out to be 77.28%.

As for `Cn1cc(S(=O)(=O)NC(=O)C2(c3cccc(Cl)c3)CC2)cn1`, the “Percent Effect” value was 9.889%.

As for `O=C(O)C(F)(F)F.O=C(O)C(F)(F)F.O=S(=O)(NCC1OCCc2cn(Cc3ccccn3)nc21)C1CC1` (centres undefined), the “Percent Effect” value is recorded as 3.652%.

Take `CCN1CCN(S(=O)(=O)c2c[nH]c(C(C)C)n2)c2ccccc21`: the “Percent Effect” value is -17.2%.

In the case of `CC(C)N1CCC2(CC1)CN(C)C(=O)C[C@H]2C(F)(F)F`, the “Percent Effect” value is reported as -3.989%.

With `COc1ccccc1C(=O)N1CC(=O)N(CC(C)C)CC(O)C1` (centres undefined), the “Percent Effect” value is on record as 116.8%.

`CCN(C)C[C@@H]1CN(S(=O)(=O)c2cccc(C#N)c2)C[C@@H]1CO`: the “Percent Effect” value stood at -4.035%.

For `Cc1nccn1CCCC(=O)N1CCC(Nc2cccnn2)CC1`, the “Percent Effect” value is on record as 11.87%.

Turning to `O=c1n(Cc2ccccn2)nc(C2CCNCC2)n1Cc1ccccc1`, the “Percent Effect” value is reported as -4.835%.

Consider `CC(c1ccc(-c2cnc(N)nc2)cc1)N1CCOCC1` (centres undefined), for which the “Percent Effect” value is given as 42.28%.

Regarding `O=S1(=O)CCC(N(Cc2nc3ccccc3o2)Cc2cccs2)C1` (centres undefined), the “Percent Effect” value is on record as 98.01%.

For `CCc1cc(N2CCC(n3cc(C(=O)NC4CC4)nn3)CC2)ncn1`, the “Percent Effect” value is given as -11.68%.

Take `Cc1nn(C)c(C)c1-c1ccc(=O)n(C(C)C(=O)NC(C)(C)C)n1` (centres undefined): the “Percent Effect” value stood at 122.1%.

Consider `Cc1ccn2c(=O)cc(CSCC(=O)Nc3nnc(C(C)C)s3)nc2c1`, for which the “Percent Effect” value was found to be 111%.

For the molecule `Cc1nc(C)n(CC2CN(c3nnc(C)c(C)c3C#N)CCO2)n1` (centres undefined), the “Percent Effect” value is -9.439%.

Consider `COCCN1C(=O)[C@]2(CC[C@@H]3CN(C(=O)NC(C)C)C[C@@H]32)N=C1C`, for which the “Percent Effect” value is 32.84%.

As for `COCC1c2nnn(CC3CC3)c2CCN1C(=O)c1sccc1C` (centres undefined), the “Percent Effect” value is given as 4.054%.

`CN(C)C(=O)N1CCc2c(CNc3ncccn3)cncc2C1`: the “Percent Effect” value is listed as -13.49%.

`CC(=O)NC1CCN(c2ccc(C#N)cc2C(F)(F)F)CC1`: the “Percent Effect” value turned out to be 29.91%.

Take `O=C(NCCN1CCOCC1)c1cc(-c2ccc3c(c2)CCO3)n[nH]1`: the “Percent Effect” value is 2.601%.

`Cn1cc(CN2CCc3nc4sccc4c(=O)n3CC2)cn1`: the “Percent Effect” value was determined as 107.2%.

In the case of `Cc1ccc(N2CCc3ncnc(C4CC4)c3CC2)nn1`, the “Percent Effect” value came to 109.7%.

With `Cn1ncc2c(=O)[nH]c(CN3CCC(Cc4ccccc4)CC3)nc21`, the “Percent Effect” value is reported as -8.773%.

In the case of `Cc1nccc(CNc2cc(N3CCCC3CO)ncn2)n1` (centres undefined), the “Percent Effect” value is reported as 87.89%.

As for `O=c1[nH]cc(N2CCCCC2)c(=O)[nH]1`, the “Percent Effect” value is recorded as 67.95%.

Consider `O=C(c1ccc(Cl)s1)N1CC(c2nc(-c3ccc[nH]c3=O)no2)C1`, for which the “Percent Effect” value was -1.237%.

Turning to `Cc1cc(C2CCCN2Cc2ccn(C)c(=O)c2)no1` (centres undefined), the “Percent Effect” value was -4.327%.

As to `CCNC(=O)N1CCC(OC)c2ccccc2N(CC(=O)NC)C(=O)C1` (centres undefined), the “Percent Effect” value is listed as 67.66%.

In the case of `CSc1ccsc1C(=O)NS(=O)(=O)c1cccc(C#N)c1`, the “Percent Effect” value was -50.61%.

`N#Cc1ccc(OC2CCN(CC(=O)NCC3CCCO3)CC2)cc1` (centres undefined): the “Percent Effect” value is listed as 1.578%.

Turning to `CCCn1ccnc1CN1CCC(Oc2ccc(Cl)cc2)(C(=O)O)CC1`, the “Percent Effect” value is given as -1.396%.

As to `Cc1cnn(CC2CCCN2C(=O)Cc2c(C)noc2Cl)c1` (centres undefined), the “Percent Effect” value was determined as 116%.

In the case of `Cc1cccn2c(CNC(C)CO)cnc12` (centres undefined), the “Percent Effect” value was 5.706%.

Take `CC1CN(Cc2cnn(C)c2)CCN1c1ccc2nncn2n1` (centres undefined): the “Percent Effect” value was 114.2%.

With `N#Cc1ccccc1CN1CCCC(c2nccn2CC2CC2)C1` (centres undefined), the “Percent Effect” value is recorded as 7.864%.

For `Cc1ccc(C(=O)N2CCCC2c2nnc3n2CCCCC3)o1` (centres undefined), the “Percent Effect” value was -4.034%.

For the molecule `CN(C)C(=O)Cc1nc(CN2CCCC2Cn2cncn2)cs1` (centres undefined), the “Percent Effect” value worked out at -5.183%.

For the molecule `CCOCC(O)CN1CCN(C(=O)c2ccc(N(C)C)nc2)CC1` (centres undefined), the “Percent Effect” value stood at -21.06%.

For the molecule `COCCN1C(=O)CO[C@H]2CN(Cc3c[nH]nc3-c3ccccc3)C[C@@H]21`, the “Percent Effect” value is recorded as -12.21%.

In the case of `CCN(CC(=O)NC(C)C)S(=O)(=O)N1CCCCCC1`, the “Percent Effect” value was 9.147%.

On to `O=C(NCCn1cc(Cl)cn1)C1CCN(C(=O)C2CC2)CC1`, for which the “Percent Effect” value is listed as 13.04%.

With `Cc1ccc(CNC(=O)CCN2CCN(c3ccccn3)CC2)n1C`, the “Percent Effect” value is reported as 5.614%.

As for `NC(=O)CC1CCN(C(=O)c2csc(-c3ccccc3F)n2)CC1`, the “Percent Effect” value was -1.67%.

As to `Cc1cc(-c2nnn(CCC(N)=O)n2)ccc1F`, the “Percent Effect” value amounted to -8.55%.

On to `CCn1cc(-c2cc(C(F)(F)F)n(CCCN)n2)cn1`, for which the “Percent Effect” value came out at 69.39%.

On to `CCCN(c1ccccc1C(=O)O)S(=O)(=O)c1cccc2cccnc12`, for which the “Percent Effect” value turned out to be -16.07%.

Take `Cc1cc(Br)oc1C(=O)N1CCC(N(C)C)CC1`: the “Percent Effect” value is -50.6%.

In the case of `O=C1CC(c2ccccc2)c2cnn(C3CCCC3)c2N1` (centres undefined), the “Percent Effect” value is on record as 5.906%.

In the case of `O=C(O)C(F)(F)F.O=C(c1cnccn1)N1CCCC2(COCCN(CC3CC3)C2)C1` (centres undefined), the “Percent Effect” value was -6.241%.

For `CCN1CCOCC12CCN(C(=O)Cc1cccs1)CC2.O=C(O)C(F)(F)F`, the “Percent Effect” value turned out to be 0.8444%.

In the case of `COc1ccccc1C(=O)NCC(c1cccn1C)N1CCOCC1` (centres undefined), the “Percent Effect” value amounted to 102.1%.

As to `CCc1nccn1-c1cncc(C2CCCN2Cc2ccccn2)n1` (centres undefined), the “Percent Effect” value is reported as 112.2%.

Regarding `O=C(c1ccc(Cl)s1)N1CCC2(COc3ncccc3S(=O)(=O)N2)C1` (centres undefined), the “Percent Effect” value was determined as 106.8%.

Regarding `COc1c(CNCC(O)c2cccc(F)c2)c(C)nn1C` (centres undefined), the “Percent Effect” value was determined as 102.4%.

Turning to `Cc1cnccc1-n1nc(C(C)C)nc1CCN(C)S(C)(=O)=O`, the “Percent Effect” value was -12.77%.

On to `O=C(O)c1cc(-c2ccoc2)cc(S(=O)(=O)NCc2ccccn2)c1`, for which the “Percent Effect” value is given as 3.348%.

As for `Cl.c1nc(CCC2CCCCN2)cc(N2CCCC2)n1` (centres undefined), the “Percent Effect” value stood at 95.63%.

With `CCOc1ccccc1OCCN(C)Cc1ncnn1CC`, the “Percent Effect” value is -5.335%.

Consider `O=C(Cc1ccc2c(c1)CCO2)Nc1ccc(-n2cncn2)nc1`, for which the “Percent Effect” value was -5.052%.

As to `COc1cccc(OCC2CCCN(C3CCN(C(C)=O)CC3)C2)c1` (centres undefined), the “Percent Effect” value is -9.945%.

For `Cc1cccc(-c2c[nH]c(C3CCCN3)n2)c1.Cl.Cl` (centres undefined), the “Percent Effect” value is -28.51%.

Turning to `CC(C)C(=O)NC1CCN(Cc2cccc3c2OCCO3)CC1`, the “Percent Effect” value came to 6.757%.

For `Cc1cc(C)cc(CN2CCN(Cc3cc(C#N)n(C)c3)CC2=O)c1`, the “Percent Effect” value is listed as -7.638%.

Take `CN1CCN(S(=O)(=O)c2cncc(F)c2)c2ccccc2C1`: the “Percent Effect” value was -3.116%.

In the case of `Cc1nc(CN2CCCCC2Cn2cncn2)nc2ccccc12` (centres undefined), the “Percent Effect” value is 1.919%.

For the molecule `CSc1cccc(CN2CCC(CCC(=O)NC3CC3)CC2)c1`, the “Percent Effect” value is 0.2093%.

Consider `Cc1ccoc1C(=O)NC(CC(C)C)C(=O)N1CCC(CO)CC1` (centres undefined), for which the “Percent Effect” value is recorded as -14.58%.

`Cc1ccoc1-c1nnc(CNCC2CCCN2c2cccnn2)o1` (centres undefined): the “Percent Effect” value is given as 10.61%.

As to `CC(C)(C)C(=O)NCCC(=O)NS(=O)(=O)c1cccnc1`, the “Percent Effect” value was 1.555%.

Take `CC(C)NC(=O)c1ccc2c(c1)C(c1nc[nH]n1)CN2S(C)(=O)=O` (centres undefined): the “Percent Effect” value was 2.921%.

Take `CC1CCCN(Cc2ccc(CNC(=O)NCc3ccon3)cc2)C1` (centres undefined): the “Percent Effect” value is recorded as -7.486%.

As for `CCCC1CCN(C(=O)c2coc(COc3ccc(OC)cc3)n2)C1` (centres undefined), the “Percent Effect” value worked out at 13.18%.

In the case of `O=C(CCc1ccccn1)N1CCN(C(=O)CC2CCCCC2)CC1`, the “Percent Effect” value is -0.7864%.

As for `Cc1nc(CN(C)Cc2csc(-c3cccs3)n2)co1`, the “Percent Effect” value was -5.147%.

As for `CC(C)n1cnnc1CN(C)Cc1ccoc1`, the “Percent Effect” value is given as 9.92%.

`CCN(CC)CCN(C)c1nc(-c2ccc(Cl)cc2)nc2c1CNC2`: the “Percent Effect” value is -44.78%.

On to `Cc1nnc(N2CCC(NS(C)(=O)=O)CC2)c(C#N)c1C`, for which the “Percent Effect” value is 4.066%.

Turning to `CNS(=O)(=O)CCCN1CCCN(Cc2ccccc2)CC1C` (centres undefined), the “Percent Effect” value is given as -3.956%.

Turning to `O=C(NCCn1ccnc1)c1cc(Br)c[nH]1`, the “Percent Effect” value was -7.332%.

In the case of `Cc1cccc(-c2nc(CNC3CCc4ncnn4C3)no2)c1` (centres undefined), the “Percent Effect” value is reported as 121.2%.

With `Fc1cccc2[nH]c(CN3CCc4cncnc4C3)nc12`, the “Percent Effect” value was 8.027%.

As to `CO[C@H]1C[C@@H](O)C12CCN(CCCOc1ccc(C(N)=O)cc1)CC2`, the “Percent Effect” value was 113.2%.

With `Cc1n[nH]c(C2CN(C(=O)c3ccc4c(c3)COC4)CCO2)n1` (centres undefined), the “Percent Effect” value was -48.4%.

With `COc1ncccc1CNCc1c(C)nn(C)c1N1CCOCC1`, the “Percent Effect” value came out at 134%.

As for `CC(=O)NCCn1ccnc1-c1cccc(C(C)N(C)C)c1` (centres undefined), the “Percent Effect” value is 4.198%.

Regarding `CC(C)N1CCC(NC(=O)NCc2cccnc2)C1` (centres undefined), the “Percent Effect” value is -0.2987%.

As for `CNc1nc(CNC(=O)Nc2ccc(OC)cc2C)cs1`, the “Percent Effect” value is reported as 10.14%.

Consider `COC(=O)c1ccc(NCc2csc(C)n2)cc1Cl`, for which the “Percent Effect” value is on record as 105.1%.

For `CCc1nn(C)c(Cl)c1CN1CCN(c2nc(C(N)=O)cs2)CC1`, the “Percent Effect” value is reported as 12.42%.

For `CN(C)S(=O)(=O)N1C[C@@H]2CC[C@H](C1)N(CCC(=O)NCc1ccco1)C2`, the “Percent Effect” value is given as -9.336%.

Consider `N#CCSCCCN1CCN(C(=O)C2CCCC2)CC1`, for which the “Percent Effect” value was determined as -2.265%.

For `Cc1nc(CN2C(=O)CCC23CCN(Cc2ccccn2)CC3)cs1.O=C(O)C(F)(F)F.O=C(O)C(F)(F)F`, the “Percent Effect” value came to 113.7%.

Regarding `Cn1cc(CN2CC[C@@H]3[C@@H](CO[C@H]3CNC(=O)c3ccco3)C2)cn1.O=C(O)C(F)(F)F.O=C(O)C(F)(F)F`, the “Percent Effect” value is on record as 86.49%.

On to `Cc1ccc(-c2ccnc(N3CCC4(CCO4)CC3)n2)c(C)n1`, for which the “Percent Effect” value is 1.011%.
